Active and inactive are the calls of the source.

One test deals with Albumin (Bos taurus) (UniProt P02769). Briefly: bovine serum albumin binders on microarray, profiling panel, artefact control for SMM control protein annotation, biochemical, small-molecule microarray, Alexa647 label, 635/667 nm fluorescence (AID 1118).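 Also: score merges 667 nm emission intensity and signal-to-noise per printed compound spot.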 As to conditions: BSA-A647 binding, fluorescence 635 nm, higher = more signal.
The nature of test [1]: small-molecule microarray binders of probe aXIP, primary screen, biochemical, NeuroSMM set, 635/667 nm fluorescence (AID 1119).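 Also: probe is the protein aXip251-270 applied at 1 µg/mL to compound-printed slides; binding of probe to printed compounds measured as 667 nm fluorescence plus signal to noise.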 Conditions: higher = more signal, called active from +8 up or from −8 down.
Test [2] can be described thus: small-molecule binders of probe aNOTCH3, primary screen, biochemical, small-molecule microarray, 635/667 nm fluorescence (AID 1120).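 Also: probe is a biotin-tagged antibody raised against NOTCH3 rather than NOTCH3 protein; score merges spot fluorescence near 667 nm with spot signal to noise.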 As to conditions: higher = more signal.
Test [3] in a line: small-molecule binders of probe aNOTCH2, primary screen, biochemical, small-molecule microarray, 635/667 nm fluorescence (AID 1121).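 Also: score merges feature fluorescence read at 667 nm with its signal to noise.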 As to conditions: higher = more signal.
In test [4] the target is Carbonic anhydrase 2 (Homo sapiens) (UniProt P00918). As to the kind of experiment: CAII small-molecule binders, profiling panel, biochemical, small-molecule microarray, Alexa647-labelled CAII (AID 1122). Conditions: CAII-A647 binding fluorescence, higher = more signal.
Test [5] is described as follows: COS7 lysate on small-molecule microarray, probe aHis, 635 nm (AID 1123).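 Also: z-score combines 667nm fluorescence intensity with signal-to-noise per printed compound spot.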 As to conditions: COS7 cell lysate, fluorescence, higher = more signal.
The nature of test [6]: compound binding in COS7 lysate, probe aLAP1, primary screen, cell lysate, small-molecule microarray (AID 1124).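 Also: lysate comes from COS7 cells expressing LAP1 and is applied at 0.3 µg/mL; score merges spot fluorescence near 667 nm with signal-to-noise over triplicate slides.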 As to conditions: probe aLAP1, fluorescence, higher = more signal.
The next test deals with Sam68 (KHDRBS1). Briefly: Sam68 small-molecule binders, primary screen, biochemical, small-molecule microarray, 635 nm fluorescence (AID 1125).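 Also: score merges 667 nm channel intensity with signal to noise over triplicate slides.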 As to conditions: small-molecule microarray binding, higher = more signal.
The test system of test [7] is Chordin-like protein 2 (CHRDL2). As to the kind of experiment: CHRDL2 small-molecule binders, primary screen, biochemical, small-molecule microarray, 635 nm fluorescence (AID 1126).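 Also: printed compound slides probed with Chrdl2 protein at 4 µg/mL for 1 h at 4 C; score merges 667 nm emission intensity with signal to noise over three replicate slides.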 As to conditions: small-molecule microarray binding, fluorescence 635 nm; higher = more signal.
Test [8] has as its target Concanavalin-A (Canavalia ensiformis) (UniProt P02866). As to the kind of experiment: ConA small-molecule binders, primary screen, artefact control for SMM control protein annotation, biochemical, small-molecule microarray, Alexa647 label, 635 nm (AID 1127).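 Also: z combines 667 nm emission intensity with signal-to-noise across three replicate slides.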 Conditions: ConA-A647 binding fluorescence, higher = more signal.
Test [9] is described as follows: anti-His antibody binders, primary screen, artefact control for SMM control protein annotation, biochemical, small-molecule microarray, 635 nm fluorescence (AID 1128).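 Also: score merges feature fluorescence with signal-to-noise for each printed compound spot.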 As to conditions: anti-His Alexa647 antibody binding, higher = more signal.
Test [10] deals with Human papillomavirus type 1a E7 protein (residues 1-88). As to the kind of experiment: HPV1a E7 small-molecule binders, primary screen, biochemical, small-molecule microarray, residues 1-88, 635 nm (AID 1129). Conditions: small-molecule microarray binding, fluorescence 635 nm; higher = more signal.
Test [11] concerns the target Focal adhesion kinase 1 (Homo sapiens) (UniProt Q05397). Briefly: small-molecule microarray binders of FAK, primary screen, biochemical, 635/667 nm fluorescence, BSA, DTT (AID 1130).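 Also: composite of spot emission at 667 nm and signal to noise over triplicate slides.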 Conditions: PTK2 binding, 635 nm fluorescence, higher = more signal.
The test system of test [12] is Fibrinogen (Alexa647-labelled). As to the kind of experiment: fibrinogen binders on compound microarrays, profiling panel, artefact control for SMM control-protein annotation, biochemical, small-molecule microarray, 635/667 nm fluorescence (AID 1131).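 Also: z-score merges 667 nm fluorescence with per-spot signal-to-noise over triplicate slides.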 As to conditions: fibrinogen-A647 binding fluorescence, higher = more signal.
Test [13] has as its target Follistatin (Homo sapiens) (UniProt P19883). Briefly: follistatin binders on small-molecule microarrays, primary screen, biochemical, small-molecule microarray, 635/667 nm fluorescence (AID 1132). As to conditions: FST binding, 635 nm fluorescence, higher = more signal.
The target in test [14] is Fibroblast growth factor 2 (Homo sapiens) (UniProt P09038). As to the kind of experiment: FGF2 binders on small-molecule microarrays, primary screen, biochemical, small-molecule microarray, 635/667 nm fluorescence (AID 1133). As to conditions: small-molecule microarray binding, FGF2, fluorescence 635/667; higher = more signal.
Test [15] is described as follows: mitochondrial membrane potential change in A549 cells, profiling panel, cell-based, JC-1 fluorescence, basal, 24 h, 100 nL (AID 1138).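 Also: A549 lung adenocarcinoma cells under basal conditions with no added stimulus; test concentration not given here.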 As to conditions: higher = more signal.
The subject of the next test is Lefty1. As to the kind of experiment: Lefty1 binders on small-molecule microarrays, primary screen, biochemical, small-molecule microarray, 635/667 nm fluorescence (AID 1139). As to conditions: small-molecule microarray binding, fluorescence 635/667; higher = more signal.
For test [16], the system named is wheat germ agglutinin (Triticum aestivum), Alexa647-labelled. Briefly: wheat germ agglutinin binders on compound microarrays, profiling panel, artefact control for SMM control-protein annotation, biochemical, small-molecule microarray, 635/667 nm fluorescence (AID 1140).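 Also: score merges 667 nm feature emission with signal to noise over triplicate slides.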 Conditions: WGA-A647 binding, 635 nm fluorescence, higher = more signal.
For test [17], the target named is Luciferin 4-monooxygenase (Photinus pyralis) (UniProt P08659). As to the kind of experiment: firefly luciferase enzyme inhibitors, primary screen, biochemical, luminescence, purified enzyme, 2006 set (AID 1141).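 Also: cell-free assay with purified firefly luciferase at 100 ng per well in PBS; test concentration not given here.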 As to conditions: SteadyGlo luminescence, 30 min, higher = more signal, called active from +8 up or from −8 down.
Sequence of Luciferin 4-monooxygenase (Photinus pyralis) (P08659 whole entry, looked up): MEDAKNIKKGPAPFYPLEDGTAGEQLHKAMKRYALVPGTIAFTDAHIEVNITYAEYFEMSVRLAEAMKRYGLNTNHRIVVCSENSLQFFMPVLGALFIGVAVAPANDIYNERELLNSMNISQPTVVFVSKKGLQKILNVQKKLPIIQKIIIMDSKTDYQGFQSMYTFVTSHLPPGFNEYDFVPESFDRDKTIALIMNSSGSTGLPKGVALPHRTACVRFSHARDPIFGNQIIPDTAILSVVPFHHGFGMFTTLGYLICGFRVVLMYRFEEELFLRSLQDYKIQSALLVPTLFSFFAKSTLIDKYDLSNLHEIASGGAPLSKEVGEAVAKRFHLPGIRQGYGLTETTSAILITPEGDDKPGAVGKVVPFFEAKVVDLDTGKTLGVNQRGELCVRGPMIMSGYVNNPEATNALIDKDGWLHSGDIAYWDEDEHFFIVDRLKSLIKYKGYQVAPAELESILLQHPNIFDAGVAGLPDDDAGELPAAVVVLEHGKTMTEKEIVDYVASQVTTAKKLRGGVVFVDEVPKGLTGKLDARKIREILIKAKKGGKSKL

Sequence of Follistatin (Homo sapiens) (P19883 whole entry, looked up): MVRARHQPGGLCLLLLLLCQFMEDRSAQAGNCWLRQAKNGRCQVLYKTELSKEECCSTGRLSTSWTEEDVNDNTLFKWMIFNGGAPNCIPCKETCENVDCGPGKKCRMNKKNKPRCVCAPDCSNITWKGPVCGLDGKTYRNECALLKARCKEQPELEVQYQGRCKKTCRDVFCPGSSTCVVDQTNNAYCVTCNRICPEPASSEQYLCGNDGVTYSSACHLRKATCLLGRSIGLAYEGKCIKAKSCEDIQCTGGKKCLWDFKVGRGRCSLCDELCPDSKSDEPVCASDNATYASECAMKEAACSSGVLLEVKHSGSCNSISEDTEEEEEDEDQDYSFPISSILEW
Sequence of Albumin (Bos taurus) (P02769 whole entry, looked up): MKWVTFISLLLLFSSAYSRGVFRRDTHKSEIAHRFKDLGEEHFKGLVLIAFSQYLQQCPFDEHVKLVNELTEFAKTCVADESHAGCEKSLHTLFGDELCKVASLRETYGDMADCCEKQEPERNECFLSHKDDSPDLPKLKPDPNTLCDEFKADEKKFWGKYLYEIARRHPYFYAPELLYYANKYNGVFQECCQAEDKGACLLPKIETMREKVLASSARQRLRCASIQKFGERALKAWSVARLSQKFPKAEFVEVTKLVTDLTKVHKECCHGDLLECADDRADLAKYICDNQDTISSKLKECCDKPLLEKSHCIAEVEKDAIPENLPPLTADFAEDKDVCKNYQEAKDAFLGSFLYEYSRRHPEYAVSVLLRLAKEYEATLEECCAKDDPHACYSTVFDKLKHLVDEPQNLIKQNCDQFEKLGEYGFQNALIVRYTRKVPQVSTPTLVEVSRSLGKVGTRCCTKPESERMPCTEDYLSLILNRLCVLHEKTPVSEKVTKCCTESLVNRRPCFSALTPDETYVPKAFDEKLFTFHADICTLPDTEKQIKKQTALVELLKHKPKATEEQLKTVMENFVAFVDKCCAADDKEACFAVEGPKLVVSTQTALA
Sequence of Fibroblast growth factor 2 (Homo sapiens) (P09038 whole entry, looked up): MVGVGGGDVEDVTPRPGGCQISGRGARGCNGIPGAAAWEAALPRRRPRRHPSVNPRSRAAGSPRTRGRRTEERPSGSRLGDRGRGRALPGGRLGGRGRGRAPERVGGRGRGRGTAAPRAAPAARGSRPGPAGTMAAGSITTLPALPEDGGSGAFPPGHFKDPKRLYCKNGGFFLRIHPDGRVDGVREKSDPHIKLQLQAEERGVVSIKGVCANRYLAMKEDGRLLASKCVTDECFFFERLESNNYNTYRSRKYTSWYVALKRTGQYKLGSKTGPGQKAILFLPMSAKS
Sequence of Concanavalin-A (Canavalia ensiformis) (P02866 whole entry, looked up): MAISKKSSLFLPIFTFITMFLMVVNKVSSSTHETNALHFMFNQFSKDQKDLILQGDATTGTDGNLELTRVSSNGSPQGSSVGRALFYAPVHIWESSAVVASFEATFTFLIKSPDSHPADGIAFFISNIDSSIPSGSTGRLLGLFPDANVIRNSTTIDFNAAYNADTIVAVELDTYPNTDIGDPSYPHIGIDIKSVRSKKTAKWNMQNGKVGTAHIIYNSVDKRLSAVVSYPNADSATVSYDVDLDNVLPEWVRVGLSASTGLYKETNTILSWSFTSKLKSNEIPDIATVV
Sequence of Focal adhesion kinase 1 (Homo sapiens) (Q05397 whole entry, looked up): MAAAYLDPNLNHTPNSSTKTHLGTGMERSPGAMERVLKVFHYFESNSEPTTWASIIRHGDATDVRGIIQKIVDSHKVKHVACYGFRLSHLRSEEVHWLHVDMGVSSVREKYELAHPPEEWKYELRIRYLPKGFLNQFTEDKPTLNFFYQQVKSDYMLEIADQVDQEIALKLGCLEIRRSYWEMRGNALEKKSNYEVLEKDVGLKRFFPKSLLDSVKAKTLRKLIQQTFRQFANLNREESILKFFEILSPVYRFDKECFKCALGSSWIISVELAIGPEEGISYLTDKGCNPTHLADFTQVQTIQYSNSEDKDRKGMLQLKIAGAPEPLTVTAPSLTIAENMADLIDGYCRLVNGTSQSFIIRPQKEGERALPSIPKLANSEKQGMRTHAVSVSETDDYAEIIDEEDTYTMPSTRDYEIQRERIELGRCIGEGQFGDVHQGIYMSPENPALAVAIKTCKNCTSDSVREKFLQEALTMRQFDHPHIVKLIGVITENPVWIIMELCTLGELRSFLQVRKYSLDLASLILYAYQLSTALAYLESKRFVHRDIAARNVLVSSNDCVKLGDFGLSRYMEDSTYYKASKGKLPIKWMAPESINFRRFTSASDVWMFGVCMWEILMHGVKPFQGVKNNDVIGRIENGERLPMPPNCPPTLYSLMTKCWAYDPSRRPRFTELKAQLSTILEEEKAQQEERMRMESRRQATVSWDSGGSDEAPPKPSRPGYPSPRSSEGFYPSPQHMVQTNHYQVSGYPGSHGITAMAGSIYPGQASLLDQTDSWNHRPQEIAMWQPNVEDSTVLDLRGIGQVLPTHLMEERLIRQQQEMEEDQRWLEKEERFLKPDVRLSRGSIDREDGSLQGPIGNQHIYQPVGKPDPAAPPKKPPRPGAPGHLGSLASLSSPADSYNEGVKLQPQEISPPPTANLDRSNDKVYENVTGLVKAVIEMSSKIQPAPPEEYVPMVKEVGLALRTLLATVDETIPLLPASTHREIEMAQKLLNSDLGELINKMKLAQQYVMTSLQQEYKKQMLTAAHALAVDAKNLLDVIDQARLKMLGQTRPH

As to `C#CCN([C@@H](Cc1ccccc1)C(=O)OC)[C@@H](/C=C/C1CC1)[C@H](O)Cc1ccccc1`, the composite z-score was 0.801 with Albumin (Bos taurus); -0.0984 in test [2]; -0.208 in test [3]; -0.321 in test [4]; -0.0769 in test [5]; 0.868 in [6]. Also, the composite z-score was -0.326 in the test with Sam68 (KHDRBS1); 1.16 in [7]; -1.5 in [8]; -0.429 in [9]; -0.515 in test [10]; -0.157 in [11]. Further, the composite z-score in [12] is -0.873; in test [13], 0.722; in [14] it was -0.0248; in the test on Lefty1 it was 0.166; in test [16], 0.0211. Also, the composite Z-score in test [1] was -0.275 (inactive). The z-score in test [15] was 3.45; in test [17], 0.412 (inactive).

For the molecule `O=C1O[C@@H](c2ccccc2)[C@@H](c2ccccc2)N2[C@@H](c3ccc(O)cc3)[C@]3(C(=O)Nc4ccc(C#CCCO)cc43)[C@@H](C(=O)N3CCN(c4ncccn4)CC3)[C@H]12`, the composite z-score was -0.777 with Albumin (Bos taurus); 0.148 in [2]; -0.457 in test [3]; 0.523 in [4]; 0.457 in [5]; -0.143 in test [6]. Besides, the composite z-score was found to be 1.11 in the test on Sam68 (KHDRBS1); 1.14 in test [7]; 1.12 in [8]; 1.56 in test [9]; 1.14 in test [10]; 0.165 in test [11]. Further, the composite z-score in test [12] was determined as 0.512; in [13] it was 1.37; in test [14] it was 1.68; with Lefty1 it was 0.952; in test [16], 0.0869. Further, the composite Z-score in test [1] was 0.698 (inactive). In addition, the z-score was -1.25 in test [15] and 0.764 (inactive) in [17].

For `CCCCN1CC=CC23O[C@@H]4/C=C\CCCOC(=O)C4[C@H]2C(=O)N(CCO)[C@@H]3C1=O` (stereo not given in full), the composite z-score with Albumin (Bos taurus) was 0.634; in test [2] it was -0.426; in [3] it was -0.161; in test [4], 0.321; in [5], 1.1; in test [6], -0.0065. The composite z-score in the test on Sam68 (KHDRBS1) is 0.109; in [7], -1.08; in test [8], -0.557; in test [9], 1.3; in test [10], 0.0166; in [11] it was 0.101. Further, the composite z-score in [12] was -1.25; in [13], -1.03; in [14] it was -1.33; in the test with Lefty1, -0.832; in test [16], -0.724. The composite Z-score in test [1] is 0.257 (inactive). For the same molecule, the results for the z-score in test [15] and in test [17] were -0.655 and 1.19 (inactive), respectively.

Turning to `COC(=O)C/C=C/C[C@]1(O)C(=O)N(C)c2ccccc21`, the composite z-score with Albumin (Bos taurus) is -0.475; in test [2] it was 0.212; in test [3], -0.099; in [4] it was 0.273; in [5], 0.401; in test [6] it was 0.111. The composite z-score is 0.241 with Sam68 (KHDRBS1); 0.934 in test [7]; -0.556 in test [8]; -0.0221 in test [9]; 0.243 in [10]; 1.03 in test [11]. Further, the composite z-score in test [12] is -0.0833; in [13], 0.721; in test [14] it was 0.561; in the test with Lefty1, 1.17; in [16] it was 0.0278. Moreover, the composite Z-score in [1] is -0.571 (inactive). The z-score in test [15] is 1.03; in test [17], -1.63 (inactive).

As to `CCCNC(=O)[C@@H]1c2ccccc2C(=O)N(Cc2ccc(OC(F)(F)F)cc2)[C@H]1c1ccc(CO)cc1`, the composite z-score is 0.27 with Albumin (Bos taurus); -0.0288 in test [2]; -0.0326 in test [3]; 0.158 in test [4]; 0.677 in test [5]; -0.374 in [6]. Besides, the composite z-score in the test with Sam68 (KHDRBS1) is 0.416; in test [7], 0.102; in test [8], 0.0505; in test [9] it was 0.0772; in test [10], 0.907; in [11], -0.0662. For the same molecule, the composite z-score in [12] was 0.368; in test [13], 0.887; in [14], 0.908; with Lefty1, -0.0534; in test [16], 0.0988. The composite Z-score in [1] was -0.123 (inactive). Also, the z-score in [15] is 1.93; in [17] it was 0.283 (inactive).

With `CC1CC/C=C\[C@H]2OC34C=CCN(C(C)C)C(=O)[C@H]3N(CCO)C(=O)[C@@H]4C2C(=O)O1` (stereo not given in full), the composite z-score with Albumin (Bos taurus) was -0.935; in test [2], -0.312; in test [3], -0.125; in test [4], 0.933; in [5], -0.31; in [6], 0.492. Further, the composite z-score in the test on Sam68 (KHDRBS1) was -0.175; in test [7], -1.26; in [8], -1.8; in [9], -0.567; in [10] it was -0.724; in test [11], -0.301. The composite z-score in [12] was -1.41; in [13], -1.27; in test [14], -1.03; in the test with Lefty1, -0.445; in test [16], -0.748. The composite Z-score in test [1] is -0.0467 (inactive). The z-score in test [15] is 0.193; in test [17] it was -0.886 (inactive).
